# Key:
# [1] = system: Pseudomonas aeruginosa PA14 dppA1-A5 penta mutant + pBBR5.DppA1 (PA14_58350); experiment: respiration area under curve with compound as sole nitrogen source, 24 h (OmniLog AUC (arbitrary units)); higher = more respiration / better utilisation as nitrogen source, active = 2000 or more
# Procedure: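 Biolog Phenotype MicroArray plates PM6-PM8: each di/tripeptide is the sole nitrogen source. Tetrazolium reduction was read in the OmniLog for 24 h at 37°C and summarised as area under the respiration curve (arbitrary units). Values below 2000 count as no respiration. Strain is the SBP penta mutant complemented with DppA1 on a plasmid under its native promoter. Lys/His/Cys peptides are excluded.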
# [2] = system: Pseudomonas aeruginosa PA14 wild type; experiment: as above
# Procedure: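 Biolog Phenotype MicroArray plates PM6-PM8: each di/tripeptide is the sole nitrogen source (IF-0 medium with succinate/ferric citrate and dye mix A). Tetrazolium reduction was read in the OmniLog every 15 min for 24 h at 37°C and summarised as area under the respiration curve (arbitrary units). The paper counts values below 2000 as no respiration and above 8000 as solid respiration. Replicate datasets are averaged.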
Compound,respiration area under curve [1],respiration area under curve [2]
CC(C)[C@H](NC(=O)[C@@H](N)CCCN=C(N)N)C(=O)O (plate: PM6),7530 (active),8950 (active)
CC(C)C[C@H](N)C(=O)N[C@@H](CC(N)=O)C(=O)O (plate: PM8),11100 (active),
C[C@H](O)[C@@H](NC(=O)CN)C(=O)O (plate: PM8),0 (inactive),
N[C@@H](Cc1ccc(O)cc1)C(=O)N[C@@H](Cc1ccc(O)cc1)C(=O)O (plate: PM7),6170 (active),
N[C@@H](CC(=O)O)C(=O)N[C@@H](CCC(=O)O)C(=O)O (plate: PM6),437 (inactive),291 (inactive)
CC[C@H](C)[C@H](NC(=O)CNC(=O)CN)C(=O)O (plate: PM8),2430 (active),10400 (active)
CC(C)C[C@H](NC(=O)[C@@H](N)CCCN=C(N)N)C(=O)O (plate: PM6),7900 (active),
C[C@H](NC(=O)[C@@H](N)CCCN=C(N)N)C(=O)O (plate: PM6),8610 (active),
C[C@H](N)C(=O)N[C@@H](Cc1ccccc1)C(=O)O (plate: PM6),6990 (active),7710 (active)
CC(C)C[C@H](N)C(=O)N1CCC[C@H]1C(=O)O (plate: PM8),5120 (active),9370 (active)
C[C@@H](O)[C@H](N)C(=O)N[C@@H](CCC(=O)O)C(=O)O (plate: PM7),5630 (active),
CC(C)[C@H](N)C(=O)N1CCC[C@H]1C(=O)O (plate: PM8),10300 (active),
NC(=O)CC[C@H](NC(=O)[C@@H](N)CCCN=C(N)N)C(=O)O (plate: PM6),8870 (active),9850 (active)
